Test results reported in PubChem BioAssay AID2284377 (EPA ToxCast).
Inconclusive results are not listed. Calls of active or inactive are those of the source. Rule for the calls: active = hit-call score of the fitted dose curve at least 0.9, where 1 is the maximum; inconclusive = response in the unintended direction; inactive = score below 0.9.

biological target: Estrogen receptor (Homo sapiens) (UniProt P03372); test: ERF_TW_NR_COA_hESR1: Eurofins (ERF) Nuclear Receptor (NR) Functional Coactivator Assay for human Estrogen Receptor alpha (ERa) Agonism
Sequence (P03372 whole entry, looked up): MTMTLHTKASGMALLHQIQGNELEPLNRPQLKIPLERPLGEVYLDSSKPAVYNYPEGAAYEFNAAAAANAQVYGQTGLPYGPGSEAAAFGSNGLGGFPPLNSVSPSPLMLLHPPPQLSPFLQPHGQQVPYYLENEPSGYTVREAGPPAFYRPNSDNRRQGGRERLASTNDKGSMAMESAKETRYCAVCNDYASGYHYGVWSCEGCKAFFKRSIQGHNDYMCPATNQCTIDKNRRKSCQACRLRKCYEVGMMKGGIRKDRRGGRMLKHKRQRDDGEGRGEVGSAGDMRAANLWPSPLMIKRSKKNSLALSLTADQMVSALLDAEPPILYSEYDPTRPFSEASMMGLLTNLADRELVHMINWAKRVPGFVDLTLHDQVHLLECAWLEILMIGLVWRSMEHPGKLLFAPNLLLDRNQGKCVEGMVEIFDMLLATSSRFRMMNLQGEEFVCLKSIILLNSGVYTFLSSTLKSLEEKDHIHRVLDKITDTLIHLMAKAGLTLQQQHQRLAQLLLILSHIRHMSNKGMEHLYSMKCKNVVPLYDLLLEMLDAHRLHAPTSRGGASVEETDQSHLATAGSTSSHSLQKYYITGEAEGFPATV
Experimental: ERF_TW_NR_COA_hESR1 is a biochemical, single-readout assay that uses extracted gene-proteins in a cell-free assay. Measurements were taken 0.16 hours after chemical dosing in a 96-well plate. See ERalpha Human Estrogen NHR Functional Agonist Coactivator Assay, Panlabs.ERF_TW_NR_COA_hESR1 is an assay component calculated from the ERF_TW_NR_COA_hESR1 assay. It is designed to measure FRET using a type of binding reporter as detected by fluorescence intensity of estriol with fluorimetry technology.Data from the assay component ERF_TW_NR_COA_hESR1 was analyzed at the assay endpoint, ERF_TW_NR_COA_hESR1, in the positive analysis fitting direction relative to DMSO as the negative control and baseline of activity. Using a type of binding reporter, gain-of-signal activity can be used to understand changes in binding as they relate to gene ESR1. To generalize the intended target to other relatable targets, this assay endpoint is annotated to the nuclear receptor intended target family, where the subfamily is steroid.
Test compound and/or vehicle is incubated with the 7 nM estrogen receptor alpha (ERalpha)-LBD and coactivator peptide for 10 minutes at RT. Determination of the amount of complex formed is read spectrofluorimetrically at 520 nm/490 nm. Test compound-induced increase fluorescence by 50 percent or more (>/=50%) relative to the 1 uM Estriol response indicates possible ERalpha receptor agonist activity.

Structure (SMILES)	AC50	outcome
OCC(F)(F)OC(F)(F)C(F)(F)OC(F)(F)C(F)(F)OC(F)(F)CO	3.43 µM (active)	–
OCC(F)(F)OC(F)(F)C(F)(F)OC(F)(F)C(F)(F)OC(F)(F)F	–	inactive
NS(=O)(=O)C(F)(F)C(F)(F)C(F)(F)C(F)(F)C(F)(F)C(F)(F)C(F)(F)C(F)(F)F	–	inactive
